Drawing on PubChem BioAssay (EPA / NIEHS), this text covers outcome and AC50 for 8 compounds.

Results filed as inconclusive are left out. Calls of active or inactive are those of the source. Rule for the calls: active = hit-call score of the fitted dose curve at least 0.9, where 1 is the maximum; inconclusive = response in the unintended direction; inactive = score below 0.9.

For experiment [1], the target named is human AKT serine/threonine Kinase 2 (AKT2), AKT2 (gene 208) (UniProt P31751). Kind of experiment: NVS_ENZ_hAKT2: NovaScreen (NVS) Enzymatic Assay for human AKT serine/threonine Kinase 2 (AKT2) (AID 2283141). The method, boiled down:
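Cell-free fluorescence/electrophoretic mobility shift readout of recombinant human AKT2 activity, 1 h after chemical dosing. Duplicate primary screen at 25 uM, then singleton concentration-response up to 50 uM; loss of signal versus DMSO baseline.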

The target of experiment [2] is human Beta-secretase (BACE), BACE1 (gene 23621) (UniProt P56817). The experiment is described as follows: NVS_ENZ_hBACE: NovaScreen (NVS) Enzymatic Assay for human Beta-secretase (BACE) (AID 2283140).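 Note: hits are inhibitors that reduce fluorescent substrate signal versus DMSO.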 The method, boiled down: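 Enzyme from SF9 cells was incubated 1 hour with compound and fluorogenic substrate, activity read by fluorescence. Single-concentration duplicates at 25 uM preceded concentration-response follow-up; fitting relative to DMSO baseline.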

Experiment [3] concerns the target human Colony Stimulating Factor 1 Receptor (CSF1R), CSF1R (gene 1436) (UniProt P07333). The experiment is described as follows: NVS_ENZ_hCSF1R: NovaScreen (NVS) Enzymatic Assay for human Colony Stimulating Factor 1 Receptor (CSF1R) (AID 2283150). The method, boiled down: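 Compounds screened in duplicate at 25 uM, then concentration-response (top 50 uM) for those passing threshold such as 30% inhibition; recombinant CSF1R activity measured 1 h post-dosing via fluorescent substrate/product mobility-shift separation, loss of signal versus DMSO.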

Experiment [4] concerns the target human Casein Kinase 1-delta (CK1D), CSNK1D (gene 1453) (UniProt P48730). The experiment is described as follows: NVS_ENZ_hCK1D: NovaScreen (NVS) Enzymatic Assay for human Casein Kinase 1-delta (CK1D) (AID 2283148). The method, boiled down:
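Recombinant human CK1-delta, cell-free; fluorescent substrate with electrophoretic mobility-shift separation of product, read 1 h after dosing. Single 25 uM duplicate screen, then concentration-response up to 50 uM; loss of signal vs DMSO.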

Experiment [5] addresses human Elastase, ELANE (gene 1991) (UniProt P08246). The experiment is described as follows: NVS_ENZ_hElastase: NovaScreen (NVS) Enzymatic Assay for human Elastase (AID 2283153). The method, boiled down:
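Concentration-response to 50 uM max, run singly for chemicals passing a threshold (e.g., 30% inhibition) in a duplicate 25 uM single-point screen. Neutrophil-derived human elastase, absorbance read-out of enzyme activity at 1.5 h; DMSO baseline.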

Experiment [6] deals with human Ephrin type-B Receptor 1 (EphB1), EPHB1 (gene 2047) (UniProt P54762). The experiment is described as follows: NVS_ENZ_hEphB1: NovaScreen (NVS) Enzymatic Assay for human Ephrin type-B Receptor 1 (EphB1) (AID 2283154). The method, boiled down: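 Recombinant EphB1 activity read by fluorescence after mobility-shift separation of product from substrate, 1 h post-dosing. Compounds screened in duplicate at 25 uM; inhibition scored as signal loss relative to DMSO.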
Chain of human Ephrin type-B Receptor 1 (EphB1), EPHB1 (gene 2047) (P54762 whole entry, looked up): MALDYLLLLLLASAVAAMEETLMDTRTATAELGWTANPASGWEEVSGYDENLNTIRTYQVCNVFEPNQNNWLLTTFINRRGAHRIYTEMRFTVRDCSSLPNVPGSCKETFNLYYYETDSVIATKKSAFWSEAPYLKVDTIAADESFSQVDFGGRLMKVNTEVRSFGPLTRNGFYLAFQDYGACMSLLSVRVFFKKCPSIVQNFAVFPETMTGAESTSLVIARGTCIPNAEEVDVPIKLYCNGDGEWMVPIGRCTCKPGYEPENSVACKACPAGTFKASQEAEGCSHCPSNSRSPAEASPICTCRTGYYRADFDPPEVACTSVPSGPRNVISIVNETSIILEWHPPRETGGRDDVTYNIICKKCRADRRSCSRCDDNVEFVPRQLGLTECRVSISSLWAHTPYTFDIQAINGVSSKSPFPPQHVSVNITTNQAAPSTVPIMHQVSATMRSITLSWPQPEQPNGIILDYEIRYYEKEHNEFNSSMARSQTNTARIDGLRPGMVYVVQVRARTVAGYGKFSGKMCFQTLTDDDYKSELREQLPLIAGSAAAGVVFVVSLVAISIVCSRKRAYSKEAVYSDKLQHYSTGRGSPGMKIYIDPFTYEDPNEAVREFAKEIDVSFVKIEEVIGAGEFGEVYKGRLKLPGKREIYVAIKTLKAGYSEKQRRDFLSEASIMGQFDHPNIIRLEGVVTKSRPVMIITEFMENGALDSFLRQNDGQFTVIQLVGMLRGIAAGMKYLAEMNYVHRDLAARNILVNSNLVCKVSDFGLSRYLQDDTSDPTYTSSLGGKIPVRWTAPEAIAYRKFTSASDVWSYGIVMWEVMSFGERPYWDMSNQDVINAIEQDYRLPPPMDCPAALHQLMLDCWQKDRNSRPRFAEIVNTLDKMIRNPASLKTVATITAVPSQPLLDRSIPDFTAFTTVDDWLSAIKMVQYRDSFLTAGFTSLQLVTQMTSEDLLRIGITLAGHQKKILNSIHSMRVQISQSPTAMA

Chain of human Beta-secretase (BACE), BACE1 (gene 23621) (P56817 whole entry, looked up): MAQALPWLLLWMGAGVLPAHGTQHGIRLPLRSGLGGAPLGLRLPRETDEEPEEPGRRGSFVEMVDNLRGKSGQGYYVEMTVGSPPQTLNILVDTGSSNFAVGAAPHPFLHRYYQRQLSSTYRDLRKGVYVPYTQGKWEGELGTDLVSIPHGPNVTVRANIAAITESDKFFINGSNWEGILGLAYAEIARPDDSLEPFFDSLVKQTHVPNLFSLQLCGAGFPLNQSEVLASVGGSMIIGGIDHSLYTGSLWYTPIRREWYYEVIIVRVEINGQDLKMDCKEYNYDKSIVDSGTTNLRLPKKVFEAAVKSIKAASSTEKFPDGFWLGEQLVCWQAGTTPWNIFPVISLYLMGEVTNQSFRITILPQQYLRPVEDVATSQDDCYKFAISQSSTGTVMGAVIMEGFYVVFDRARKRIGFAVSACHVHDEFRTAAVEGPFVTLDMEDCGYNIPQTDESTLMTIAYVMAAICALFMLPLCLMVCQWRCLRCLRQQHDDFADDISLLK
Chain of human Colony Stimulating Factor 1 Receptor (CSF1R), CSF1R (gene 1436) (P07333 whole entry, looked up): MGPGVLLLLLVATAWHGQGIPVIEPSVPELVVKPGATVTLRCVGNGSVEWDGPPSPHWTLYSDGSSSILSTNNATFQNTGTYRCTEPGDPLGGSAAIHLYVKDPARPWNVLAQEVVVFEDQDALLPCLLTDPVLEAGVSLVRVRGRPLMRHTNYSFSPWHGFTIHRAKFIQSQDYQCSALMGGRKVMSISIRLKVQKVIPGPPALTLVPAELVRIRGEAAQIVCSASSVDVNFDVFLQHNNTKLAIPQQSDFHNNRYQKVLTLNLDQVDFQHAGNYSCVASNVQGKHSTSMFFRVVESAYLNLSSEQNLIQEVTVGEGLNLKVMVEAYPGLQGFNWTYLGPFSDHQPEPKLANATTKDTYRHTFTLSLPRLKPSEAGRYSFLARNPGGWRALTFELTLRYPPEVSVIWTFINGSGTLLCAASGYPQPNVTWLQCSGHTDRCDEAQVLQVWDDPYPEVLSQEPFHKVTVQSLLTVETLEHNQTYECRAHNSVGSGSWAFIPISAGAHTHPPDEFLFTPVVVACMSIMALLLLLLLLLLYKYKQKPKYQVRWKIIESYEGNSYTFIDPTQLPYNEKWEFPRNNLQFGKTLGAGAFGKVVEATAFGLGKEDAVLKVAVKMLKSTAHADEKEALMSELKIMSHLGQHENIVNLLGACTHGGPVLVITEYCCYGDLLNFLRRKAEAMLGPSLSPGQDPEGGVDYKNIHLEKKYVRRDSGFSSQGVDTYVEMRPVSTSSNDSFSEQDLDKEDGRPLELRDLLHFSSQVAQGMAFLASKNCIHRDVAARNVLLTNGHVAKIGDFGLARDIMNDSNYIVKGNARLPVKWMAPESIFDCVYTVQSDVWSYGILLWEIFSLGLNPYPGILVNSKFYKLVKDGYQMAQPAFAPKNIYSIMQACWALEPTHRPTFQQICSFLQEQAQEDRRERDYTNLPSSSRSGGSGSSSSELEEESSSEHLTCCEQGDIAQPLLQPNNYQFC
Chain of human Casein Kinase 1-delta (CK1D), CSNK1D (gene 1453) (P48730 whole entry, looked up): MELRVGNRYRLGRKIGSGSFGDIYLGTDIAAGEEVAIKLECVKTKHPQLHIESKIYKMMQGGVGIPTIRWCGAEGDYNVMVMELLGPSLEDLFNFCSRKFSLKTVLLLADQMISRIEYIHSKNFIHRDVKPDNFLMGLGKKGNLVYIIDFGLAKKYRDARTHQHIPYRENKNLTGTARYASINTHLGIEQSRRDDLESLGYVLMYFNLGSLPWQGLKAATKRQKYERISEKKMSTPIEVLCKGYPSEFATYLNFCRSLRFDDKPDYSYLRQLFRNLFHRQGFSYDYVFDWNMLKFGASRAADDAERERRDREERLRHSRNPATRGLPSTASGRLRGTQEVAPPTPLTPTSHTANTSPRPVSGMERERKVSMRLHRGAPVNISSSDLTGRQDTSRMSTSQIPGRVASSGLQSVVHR
Chain of human AKT serine/threonine Kinase 2 (AKT2), AKT2 (gene 208) (P31751 whole entry, looked up): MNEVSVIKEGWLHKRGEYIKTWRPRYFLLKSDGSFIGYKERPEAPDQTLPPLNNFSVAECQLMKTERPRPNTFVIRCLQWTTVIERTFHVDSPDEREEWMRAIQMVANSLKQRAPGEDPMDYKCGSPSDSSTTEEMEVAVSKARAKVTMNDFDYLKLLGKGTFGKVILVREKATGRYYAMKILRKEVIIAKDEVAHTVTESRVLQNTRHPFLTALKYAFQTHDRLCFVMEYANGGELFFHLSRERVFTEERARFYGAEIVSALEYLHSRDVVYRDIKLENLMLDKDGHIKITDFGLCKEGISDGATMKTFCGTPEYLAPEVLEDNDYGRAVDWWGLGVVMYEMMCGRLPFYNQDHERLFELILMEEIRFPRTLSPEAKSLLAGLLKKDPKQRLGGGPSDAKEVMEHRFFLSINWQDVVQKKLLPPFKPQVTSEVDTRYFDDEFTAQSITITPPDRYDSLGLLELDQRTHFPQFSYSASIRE
Chain of human Elastase, ELANE (gene 1991) (P08246 whole entry, looked up): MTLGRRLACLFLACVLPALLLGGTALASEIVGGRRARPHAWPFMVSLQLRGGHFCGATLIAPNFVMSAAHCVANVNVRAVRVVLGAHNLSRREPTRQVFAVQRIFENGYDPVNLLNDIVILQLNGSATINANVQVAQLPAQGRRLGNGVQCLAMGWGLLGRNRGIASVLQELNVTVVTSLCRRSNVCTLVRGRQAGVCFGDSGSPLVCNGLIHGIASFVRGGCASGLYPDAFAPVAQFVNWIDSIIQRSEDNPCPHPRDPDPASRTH

Turning to `CCCCC(CC)CN1C(=O)C2C3C=CC(C3)C2C1=O` (stereo not given), in experiment [1], the call was inactive.
For the compound `CCCCOC(=O)C(C)Oc1ccc(Oc2ccc(C(F)(F)F)cn2)cc1` (stereo not given), the concentration at half-maximal activity (AC50) in experiment [2] was 25 µM (active). The outcome in experiment [3] was inactive.
Take `CCCCCCC(C)OC(=O)COc1nc(F)c(Cl)c(N)c1Cl` (stereo not given): in experiment [2], the concentration at half-maximal activity (AC50) was 3.29 µM (active).
For `CCCCC(CC)COC(=O)c1ccccc1C(=O)O` (stereo not given), the call in experiment [4] was inactive.
For the compound `CCCCCOC(=O)COc1cc(N2C(=O)C3=C(CCCC3)C2=O)c(F)cc1Cl`, the AC50 in experiment [2] is 3.5 µM (active). Further, in experiment [5], the outcome was inactive.
`CC1(C)C(C=C(Cl)Cl)C1C(=O)OCc1cccc(Oc2ccccc2)c1` (stereo not given): the AC50 in experiment [2] was 40.2 µM (active).
With `CCCOC(=O)NCCCN(C)C`, in experiment [6], the call was inactive.
As for `CCOC(=O)[C@H](C)Oc1ccc(Oc2nc3ccc(Cl)cc3o2)cc1`, the half-maximal activity concentration (AC50) in experiment [3] was 3.18 µM (active).

As usually defined, the AC50 is the midpoint of the concentration-response curve, whichever way the signal moves.
